{"source": "PubChem BioAssay AID585", "about": "(National Center for Advancing Translational Sciences (NCATS), 2007)", "note": "The whole screen tested about 71,000 compounds, of which about 1,300 (1.8%) were called active. Entries that show only a call come without a potency. Calls follow the shape of the full dose curve. Many of the other results were omitted from the sample, so actives are more common in it than they were. Potency is read from the fitted curve at half-maximal effect."}
{"target": "Beta-lactamase (Escherichia coli (strain K12)) (UniProt P00811)", "sequence (P00811 whole entry, looked up)": "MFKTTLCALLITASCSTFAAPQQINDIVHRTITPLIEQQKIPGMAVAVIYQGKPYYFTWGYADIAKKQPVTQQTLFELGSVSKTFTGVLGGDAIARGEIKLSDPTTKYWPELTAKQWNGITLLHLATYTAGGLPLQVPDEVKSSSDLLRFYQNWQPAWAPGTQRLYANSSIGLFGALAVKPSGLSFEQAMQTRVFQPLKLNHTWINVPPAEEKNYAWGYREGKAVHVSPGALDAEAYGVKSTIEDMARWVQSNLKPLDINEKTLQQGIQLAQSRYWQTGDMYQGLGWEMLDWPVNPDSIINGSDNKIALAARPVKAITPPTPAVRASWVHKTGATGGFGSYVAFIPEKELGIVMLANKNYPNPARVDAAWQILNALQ", "assay": "Promiscuous and Specific Inhibitors of AmpC Beta-Lactamase (assay without detergent)", "settings": "AmpC nitrocefin hydrolysis, absorbance 480 nm, no detergent; series mostly up to 28.7 µM", "in_short": "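AmpC in 20 mM phosphate buffer pH 7.0 was preincubated 15 min at room temperature with compounds. Nitrocefin (800 uM stock) was then added and hydrolysis followed at 480 nm every 20 s for 4 min.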"}
{"smiles": "NC(=O)c1ccc(OC[C@H](O)CN2CC=C(c3ccc(F)cc3)CC2)cc1", "Potency": "inactive"}
{"smiles": "CCCN1CCN(CCCNC(=O)CN2C(=O)COc3ccccc32)CC1", "Potency": "inactive"}
{"smiles": "C=CCNc1nnc(SCC(=O)N2CCCCC2)c2ccccc12", "Potency": "inactive"}
{"smiles": "CC(=O)Nc1cc2ccc(OC(C)=O)cc2oc1=O", "Potency": "3.98 µM [single pt active] (active)"}
{"smiles": "COc1ccc(Cc2nnc(NC(=O)Cc3cccs3)s2)cc1", "Potency": "12.6 µM (active)"}
{"smiles": "CC(CNC(=O)c1ccc(Br)o1)NC(=O)c1ccc(Br)o1", "note": "(stereo not drawn)", "Potency": "inactive"}
{"smiles": "N#C/C(=C1\\CCCN1)c1nc(-c2ccccc2)cs1", "Potency": "inactive"}
{"smiles": "CCn1c(=O)cc(OCC(=O)NCCCN2CCN(c3cccc(Cl)c3)CC2)c2ccccc21", "Potency": "inactive"}
{"smiles": "O=C(c1csnn1)N1CCC[C@@]2(CCN(c3cccc(-c4ccccc4)c3)C2)C1", "Potency": "inactive"}
{"smiles": "CNC(=O)CN1C(=O)c2ccccc2S1(=O)=O", "Potency": "3.98 µM [single pt active] (active)"}
{"smiles": "N#Cc1ccccc1-n1c(N)c(C(=O)N2CCCC2)sc1=S", "Potency": "inactive"}
{"smiles": "C=CCSc1nnc(Cn2c(=O)sc3ccccc32)n1C", "Potency": "3.98 µM [single pt active] (active)"}
{"smiles": "Cn1nc(-c2ccc(Cl)cc2)c2cc(C(=O)NCc3ccco3)sc21", "Potency": "3.16 µM (active)"}
{"smiles": "Nc1nc2n(n1)C(c1ccco1)CC(c1ccc(Cl)c(Cl)c1)N2", "note": "(stereo not drawn)", "Potency": "inactive"}
{"smiles": "CC1(C)SC2c3ccccc3C(=O)N2[C@@H]1C(=O)NCc1ccco1", "note": "(stereo partly drawn)", "Potency": "inactive"}
{"smiles": "CCOC(=O)Cn1c(N)c(C(=O)OC)sc1=S", "Potency": "inactive"}
{"smiles": "O=C(NCc1ccc2c(c1)OCO2)C1CCCN(S(=O)(=O)c2cccs2)C1", "note": "(stereo not drawn)", "Potency": "3.98 µM [single pt active] (active)"}
{"smiles": "Cn1c(=O)[nH]c(=O)c2c1nc(CN(Cc1ccccc1)Cc1ccccc1)n2CCN1CCOCC1", "Potency": "inactive"}
{"smiles": "CCOC(=O)c1c(NC(=O)CCC(=O)NCc2ccco2)sc2c1CCCC2", "Potency": "inactive"}
{"smiles": "Cc1nc2nc(SCC(=O)NCc3ccco3)nn2c(C)c1Cc1ccccc1", "Potency": "inactive"}
{"smiles": "Cc1ccnc(SCCn2c(N(C)Cc3ccccc3)nc3c2c(=O)n(C)c(=O)n3C)n1", "Potency": "inactive"}
{"smiles": "O=c1cc(-c2ccc(O)c(O)c2)oc2cccc(O)c12", "Potency": "inactive"}
{"smiles": "CC(C)(O)[C@H]1[C@H]2OC(=O)[C@@H]1[C@]1(O)C[C@H]3O[C@]34C(=O)O[C@H]2[C@]14C", "Potency": "inactive"}
{"smiles": "CCCNS(=O)(=O)c1ccc(CCC(=O)NCc2cccnc2)cc1", "Potency": "inactive"}
{"smiles": "CC[N+](C)(CC)CCC[n+]1c(-c2ccccc2)c2cc(N)ccc2c2ccc(N)cc21", "Potency": "inactive"}
{"smiles": "C[N+]1(C)C2CC(OC(=O)C(CO)c3ccccc3)CC1[C@@H]1O[C@H]21", "note": "(stereo partly drawn)", "Potency": "inactive"}
{"smiles": "COc1ccc(CCn2nnnc2C(c2ccccc2)N2CCN(C)CC2)cc1OC", "note": "(stereo not drawn)", "Potency": "inactive"}
{"smiles": "CCn1c(=N)c(S(=O)(=O)c2ccc(F)cc2)cc2c(=O)n3ccccc3nc21", "Potency": "inactive"}
{"smiles": "Cn1c(C(=O)NCCc2ccsc2)cc2c(=O)n(C)c3ccccc3c21", "Potency": "inactive"}
{"smiles": "CN(c1ccccc1)c1ccc(/C=c2\\s/c(=C(/C#N)C(=O)C(C)(C)C)n(Cc3ccco3)c2=O)cc1", "Potency": "10 µM (active)"}
{"smiles": "COc1cccc(-c2nnc(NC(=O)c3ccc(S(=O)(=O)N(CC(C)C)CC(C)C)cc3)o2)c1", "Potency": "7.94 µM (active)"}
{"smiles": "O=C(c1ccco1)N1CCN(C(=O)C2c3ccccc3Oc3ccccc32)CC1", "Potency": "inactive"}
{"smiles": "CCOC(=O)N1CCC(NC(=O)c2cnn3ccccc23)CC1", "Potency": "3.98 µM [single pt active] (active)"}
{"smiles": "O=C(CN1C(=O)COc2ccccc21)NCCN1CCc2ccccc2C1", "Potency": "inactive"}
{"smiles": "CN(C)c1nc(N)nc(CSc2nnnn2-c2cccc3ccccc23)n1", "Potency": "inactive"}
{"smiles": "C=CCOC(=O)COCCC(C)C", "Potency": "inactive"}
{"smiles": "Cc1ccccc1S(=O)(=O)Cc1ccc(C(=O)NCCN2CCCCC2C)o1", "note": "(stereo not drawn)", "Potency": "inactive"}
{"smiles": "C=C1c2cc(CC)ccc2NC(=O)N1c1ccc(C)cc1", "Potency": "3.98 µM [single pt active] (active)"}
{"smiles": "CC(C)(O)C#Cc1ccc(C(=O)N2CCC(C(N)=O)(N3CCCCC3)CC2)cc1", "Potency": "inactive"}
{"smiles": "COc1ncnc2c1N=C1CC(C)(C)CC(N)=C1S2", "Potency": "inactive"}
{"smiles": "Cc1ccc(C(=O)NCC(=O)O)cc1S(=O)(=O)N1CCCCC1", "Potency": "inactive"}
{"smiles": "O=C(C1CCN(S(=O)(=O)c2cnc[nH]2)CC1)N1CCN(Cc2ccc3c(c2)OCO3)CC1", "Potency": "inactive"}
{"smiles": "CC(C)[C@H](CO)Nc1nc(Nc2cc(N)cc(Cl)c2)c2ncn(C(C)C)c2n1", "Potency": "inactive"}
